Hits are enriched below; roughly 9.6% of the tested compounds scored in any of these assays.
Cav3 T inh – human Cav3.2 channel inhibition, primary screen | Cav3.2-expressing cells, Fluo-4 calcium fluorescence FDSS; active compounds read low | B-score at 10 µM | 4% of 100,000 active | AID 449739;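 active means single-dose well whose peak fluorescence ratio is a statistical outlier from its plate by either plate-standardised score or position-corrected B-score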
PLAP act – human PLAP activation; activation fold at 20 µM; purified PLAP enzyme, luminescent substrate read-out; active compounds read high; 1.2% of 96,000 active; in the data active means activation fold above about 2
DAT uptake mod – human DAT dopamine uptake with cocaine, either direction. Q01959. LLC-PK1 hDAT cells, [14C]-dopamine uptake with cocaine IC80; actives deviate in either direction. B-score at 10 µM. 1.3% of 110,000 active;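 active means Z score or B-score, a plate-position-corrected score, falls beyond the plate's 99.7% confidence bounds, in either direction; inactive means both scores lie inside the 99.7% bounds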
Target sequence (Q01959 whole entry, looked up): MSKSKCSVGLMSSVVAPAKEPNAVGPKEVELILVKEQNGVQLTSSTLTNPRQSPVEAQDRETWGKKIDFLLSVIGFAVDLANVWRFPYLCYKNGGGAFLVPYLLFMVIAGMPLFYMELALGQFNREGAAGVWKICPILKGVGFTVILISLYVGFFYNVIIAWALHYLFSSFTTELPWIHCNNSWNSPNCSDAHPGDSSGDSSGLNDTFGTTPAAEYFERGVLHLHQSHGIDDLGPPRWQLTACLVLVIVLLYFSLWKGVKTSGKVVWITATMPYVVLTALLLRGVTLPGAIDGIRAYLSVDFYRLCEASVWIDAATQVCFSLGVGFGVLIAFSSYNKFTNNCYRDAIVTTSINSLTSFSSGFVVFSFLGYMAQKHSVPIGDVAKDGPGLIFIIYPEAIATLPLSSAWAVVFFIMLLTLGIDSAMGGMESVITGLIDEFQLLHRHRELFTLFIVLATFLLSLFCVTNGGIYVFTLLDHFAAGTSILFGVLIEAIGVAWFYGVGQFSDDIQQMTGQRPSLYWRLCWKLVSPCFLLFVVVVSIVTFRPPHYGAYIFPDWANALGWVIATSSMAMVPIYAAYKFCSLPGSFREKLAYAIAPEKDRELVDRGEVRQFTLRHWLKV
PostGolgi yeast – growth inhibition of a yeast mutant, post-Golgi transport screen; 0.9% of 98,000 active; inhibition, % at 10 µM; post-Golgi transport phenotypic cell assay; AID 739;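 further: yeast cells grown in 1536-well plates; yeast grown about 18 h at 30C before absorbance read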
PostGolgi ctrl – yeast control strain growth, post-Golgi counter-screen; efflux-deficient yeast background strain, growth absorbance A615, 16 h; inhibition, % at 10 µM; 5% of 98,000 active
A number is an active result. Unless noted, no stated cut-off is given here; in the data, active means inhibition above about 30%; inactive means the rest.

What do the screens show for `Cn1nc(-c2ccc(Cl)cc2)c2cc(C(=O)NCCCN3CCOCC3)sc21`?
Cav3 T inh: inactive; PLAP act: inactive; DAT uptake mod: inactive; PostGolgi yeast: inactive; PostGolgi ctrl: inactive

What do the screens show for `Cc1[nH]nc2nc3c(c(OC(=O)c4ccccc4)c12)c(=O)n(C)c(=O)n3C`?
PLAP act: inactive; PostGolgi yeast: inactive; PostGolgi ctrl: inactive

How did O=C(c1ccc2c3c(cccc13)C(=O)N(O)C2=O)N1CCCCC1 do in these assays?
Cav3 T inh: inactive; PLAP act: inactive; DAT uptake mod: inactive; PostGolgi yeast: inactive; PostGolgi ctrl: inactive

What do the screens show for `C[C@@H]1CC[C@@]2(O[C@@H](CCO)C[C@H](O)[C@H]2O)O1`?
Cav3 T inh: inactive; DAT uptake mod: inactive

How did CCOc1cc(-c2cc(-c3ccc(C)cc3)nc(N)c2C#N)ccc1O do in these assays?
Cav3 T inh: inactive; PLAP act: inactive; DAT uptake mod: inactive; PostGolgi yeast: inactive; PostGolgi ctrl: inactive

How did CCC(C)[C@H](NC(=O)NCc1ccccc1)C(=O)O (stereo not given in full) do in these assays?
Cav3 T inh: inactive; PLAP act: inactive; DAT uptake mod: inactive; PostGolgi yeast: inactive; PostGolgi ctrl: 45.0

What do the screens show for `COc1ccc(CNC(=O)CSCc2cnn(-c3ccccc3)c2-n2cccc2)cc1`?
Cav3 T inh: -7; DAT uptake mod: inactive; PostGolgi yeast: inactive; PostGolgi ctrl: inactive

Results for CCOc1ccccc1NC(=O)C1CCCN(S(=O)(=O)c2ccc(OC)c(C)c2)C1 (stereo not given) ?
Cav3 T inh: -4.6; PLAP act: inactive; DAT uptake mod: inactive; PostGolgi yeast: inactive; PostGolgi ctrl: 31

What do the screens show for `C=CCN1C(=O)N(/C=C/C)c2cccc3cccc1c23`?
Cav3 T inh: -5; PLAP act: inactive; DAT uptake mod: inactive; PostGolgi yeast: inactive; PostGolgi ctrl: 30

What do the screens show for `COc1ccc(-n2c(SCC(=O)Nc3nc(C)cs3)nnc2-c2ccoc2C)cc1`?
Cav3 T inh: -6.54; DAT uptake mod: inactive

How did Cc1nn2c(-c3ccncc3)nnc2c2ccccc12 do in these assays?
Cav3 T inh: inactive; PLAP act: inactive; DAT uptake mod: inactive; PostGolgi yeast: inactive; PostGolgi ctrl: 64

What do the screens show for `Cc1ccc(C2CC(c3ccccc3C)n3nc(N)nc3N2)cc1` (stereo not given)?
Cav3 T inh: inactive; DAT uptake mod: inactive; PostGolgi yeast: inactive; PostGolgi ctrl: inactive

Results for Cc1ccccc1-c1nnc2c3ccccc3c(C)nn12 ?
Cav3 T inh: inactive; DAT uptake mod: inactive

What do the screens show for `CN1CCN(C(=O)c2ccc3c(c2)N(Cc2ccc(Cl)cc2)C(=O)c2ccccc2S3=O)CC1` (stereo not given)?
Cav3 T inh: inactive; PLAP act: inactive; DAT uptake mod: inactive; PostGolgi yeast: inactive; PostGolgi ctrl: inactive

Results for CCOC(=O)N1CCN(C(=O)CSc2nnc(-c3cc(OC)cc(OC)c3)o2)CC1 ?
Cav3 T inh: inactive; PLAP act: inactive; DAT uptake mod: inactive; PostGolgi yeast: inactive; PostGolgi ctrl: inactive

Results for O=C(O)c1cccc2c1C(=O)N(Cc1ccncc1)C2 ?
Cav3 T inh: inactive; PLAP act: inactive; DAT uptake mod: inactive; PostGolgi yeast: inactive; PostGolgi ctrl: 34.8

Results for Cn1c(=O)c2c(nc(CN3CCc4ccccc4C3)n2Cc2cccc(Cl)c2)n(C)c1=O ?
Cav3 T inh: -4.2; PLAP act: inactive; DAT uptake mod: inactive; PostGolgi yeast: inactive; PostGolgi ctrl: 33

How did COc1cccc(-n2c(SCC(=O)NCCc3ccccc3)nnc2-c2ccoc2C)c1 do in these assays?
Cav3 T inh: -8.05; PLAP act: inactive; DAT uptake mod: inactive; PostGolgi yeast: inactive; PostGolgi ctrl: inactive

Results for CC1(C)OC(=O)C(=CNc2cccc(O)c2)C(=O)O1 ?
Cav3 T inh: inactive; PLAP act: inactive; DAT uptake mod: inactive; PostGolgi yeast: inactive; PostGolgi ctrl: inactive

How did CCC(C)NC(=O)C1c2ccccc2C(=O)N(c2ccc(OC)cc2)C1c1ccc(OC)cc1 (stereo not given) do in these assays?
Cav3 T inh: inactive; PLAP act: inactive; DAT uptake mod: inactive; PostGolgi yeast: inactive; PostGolgi ctrl: inactive

What do the screens show for `O=C(Nc1cccc(F)c1)C1CCN(C(=O)c2ccc(Br)cc2)CC1`?
Cav3 T inh: -4.3; PLAP act: inactive; DAT uptake mod: inactive; PostGolgi yeast: inactive; PostGolgi ctrl: inactive

How did CC(C)CNS(=O)(=O)c1ccc(CCC(=O)Nc2cc(Cl)ccc2Oc2ccccc2)cc1 do in these assays?
Cav3 T inh: -6.2; PLAP act: inactive; DAT uptake mod: inactive; PostGolgi yeast: inactive; PostGolgi ctrl: inactive

How did COc1ccc([C@H]2/C=C\CN(Cc3ccc(N(C)C)cc3)[C@@H](C)C(=O)N2Cc2ccc(F)cc2)cc1 do in these assays?
Cav3 T inh: inactive; DAT uptake mod: inactive

What do the screens show for `COc1cnc(SCc2c(Cl)cccc2Cl)nc1Cl`?
Cav3 T inh: inactive; PLAP act: inactive; DAT uptake mod: inactive; PostGolgi yeast: inactive; PostGolgi ctrl: 34

Results for Cc1c(N=Cc2c(O)n(C3CCCCC3)c(=O)[nH]c2=O)c(=O)n(-c2ccccc2)n1C ?
Cav3 T inh: inactive; PLAP act: inactive; DAT uptake mod: inactive; PostGolgi yeast: inactive; PostGolgi ctrl: inactive

Results for CN(C)CCCNC(=O)c1ccccn1 ?
PLAP act: inactive; DAT uptake mod: inactive; PostGolgi yeast: inactive; PostGolgi ctrl: inactive

How did Cc1sc(NC(=O)c2ccco2)c(C(c2cccnc2)N2CCC(C)CC2)c1C (stereo not given) do in these assays?
Cav3 T inh: inactive; PLAP act: inactive; DAT uptake mod: inactive; PostGolgi yeast: 86; PostGolgi ctrl: 41

Results for Cc1nc2sc3c(c2c(=O)[nH]1)CCC3 ?
Cav3 T inh: inactive; PLAP act: inactive; DAT uptake mod: inactive; PostGolgi yeast: inactive; PostGolgi ctrl: inactive

Results for CN(C)c1ccnc2sc(C(N)=O)c(N)c12 ?
Cav3 T inh: inactive; PLAP act: inactive; DAT uptake mod: inactive; PostGolgi yeast: inactive; PostGolgi ctrl: inactive

Results for Cc1ccc(C)c2c1[nH]c1ccccc12 ?
Cav3 T inh: inactive; PLAP act: inactive; DAT uptake mod: inactive; PostGolgi yeast: inactive; PostGolgi ctrl: inactive

Results for Cc1ccc(C2C(/C=C3/SC(=S)NC3=O)=C(c3cccs3)Oc3ccccc32)cc1 (stereo not given) ?
PLAP act: inactive; DAT uptake mod: inactive; PostGolgi yeast: inactive; PostGolgi ctrl: inactive

How did COc1ccc(-c2nn(CC(=O)Nc3ccc(Cl)c(Cl)c3)c(=O)c3ccccc23)cc1 do in these assays?
Cav3 T inh: inactive; PLAP act: inactive; DAT uptake mod: inactive; PostGolgi yeast: inactive; PostGolgi ctrl: 32.2

How did CCC(C)N1C(=O)c2ccccc2C1C(=O)NC1CCCCCC1 (stereo not given) do in these assays?
Cav3 T inh: inactive; PLAP act: inactive; DAT uptake mod: inactive; PostGolgi yeast: inactive; PostGolgi ctrl: 31

What do the screens show for `CCN(CC)c1ccc(NC(=O)CC2Oc3ccccc3NC2=O)c(C)c1` (stereo not given)?
Cav3 T inh: inactive; PLAP act: inactive; DAT uptake mod: inactive; PostGolgi yeast: inactive; PostGolgi ctrl: inactive

Bioassay records from PubChem BioAssay.
